Measurements as given in PubChem BioAssay (Tox21).
Records with an inconclusive call do not appear. The source made the active and inactive calls. Calls follow the shape of the dose curve; as a rule, active = well fitted cell-killing curve with a large enough effect in the repeat runs; inconclusive = weak or mixed curves, or effect the other way; inactive = no such curve, though single readings can be large or run the other way.

Assay: qHTS assay to identify small molecule agonists of the estrogen receptor alpha (ER-alpha) signaling pathway in the presence of an antagonist - cell viability counter screen (AID 1259386); also: nearly all actives have a fitted effect of over 30% in size
Details: VM7Luc4E2 viability, CellTiter-Fluor fluorescence, 22 h; series mostly up to 92.4 µM; activity change, negative = cytotoxicity: at the top concentration
Outline: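 VM7Luc4E2 cells (endogenous full-length ER-alpha, 4×ERE-luciferase) were held 5 days in phenol red-free medium with 10% charcoal-stripped FBS, plated, then given 10.0nM ICI-182,780 and compounds at 15 concentrations for 22hr at 37C; viability read by CellTiter-Fluor fluorescence.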
% is scaled to controls: 0 for no effect and ±100 for the full control effect; potency is read from the fitted curve at half-maximal effect.

SMILES | activity change, negative = cytotoxicity | Potency
O=C(CCS)OCC(COC(=O)CCS)(COC(=O)CCS)COC(=O)CCS | -4.67% (inactive) | 
C/C(C=O)=C\c1ccccc1 | 0.133% (inactive) | 
O=C(O)CCS | 0.234% (inactive) | 
CC1C(C)(C)C2=C(C(=O)CCC2)C1(C)C (centres undefined) | -1.73% (inactive) | 
CC(C)CC(O)CC(C)C | 3.81% (inactive) | 
CCCCCc1ccco1 | -0.239% [at 42.5 µM] (inactive) | 
NC(=O)c1ccccc1[N+](=O)[O-] | 2.01% (inactive) | 
O=C(O)c1cccc(C[C@@H]2COc3ccc(OCc4nc5cc(F)ccc5s4)cc3[C@@H]2O)c1 | 6.5% (inactive) | 
CCCCCC | 3.72% (inactive) | 
CC(C)(C(=O)c1cccnc1)c1cccnc1 | 3.88% [at 42.5 µM] (inactive) | 
Cc1cc(CCC(=O)OCCOCCOCCOC(=O)CCc2cc(C)c(O)c(C(C)(C)C)c2)cc(C(C)(C)C)c1O | 1.73% (inactive) | 
O=C(O)CO | 1.38% (inactive) | 
O=C(O)CCC(=O)OC[C@@H](NC(=O)C(Cl)Cl)[C@H](O)c1ccc([N+](=O)[O-])cc1 | 1.44% [at 42.5 µM] (inactive) | 
Nc1ccc(N=Nc2ccc(N)cc2)cc1 |  | 24.3 µM (active)
CC(C)(C)CCCCCCOC(=O)c1ccccc1C(=O)OCCCCCCC(C)(C)C | 0.735% (inactive) | 
CC(C)C(=O)OCCOc1ccccc1 | 3.11% (inactive) | 
CCCCCCCCCCCCCCN(C)C | -8.37% [at 19 µM] (inactive) | 
BrC(Br)C(Br)Br | 0.138% (inactive) | 
COc1cc(NS(=O)(=O)c2ccc(N)cc2)nc(C)n1 | 4.33% [at 42.5 µM] (inactive) | 
COc1ccc(CCN(C)CCCN2CCc3cc(OC)c(OC)cc3CC2=O)cc1OC | -1.47% [at 42.5 µM] (inactive) | 

SMILES | activity change, negative = cytotoxicity | Potency
O=NN(CCCl)C(=O)NCCCl | 4.68% [at 42.5 µM] (inactive) | 
O=C(Nc1ccc(C(=O)O)c(O)c1)c1ccccc1 | 0.727% [at 42.5 µM] (inactive) | 
C=C(C)C(=O)OCCC(F)(F)C(F)(F)C(F)(F)C(F)(F)C(F)(F)C(F)(F)F | -4.89% (inactive) | 
CCN(CC)CCOc1ccccc1C(=O)CCc1ccccc1 | -9.04% [at 42.5 µM] (inactive) | 
CC(C)COC(=O)COc1cc(Cl)c(Cl)cc1Cl | -0.0754% (inactive) | 
CCOCCC(=O)OCC | 2% (inactive) | 
O=C(O)c1cc(Cl)cc(Cl)c1O | 4.23% (inactive) | 
CC(O)Cn1cnc2c1c(=O)n(C)c(=O)n2C (centres undefined) | -3.48% [at 42.5 µM] (inactive) | 
COC(=O)CC(C(C)=O)C(=O)OC (centres undefined) | -3.95% (inactive) | 
CCc1ccc(C)cc1 | 1.96% (inactive) | 
Cc1ccc(NC(=O)N(C)C)cc1NC(=O)N(C)C | 0.459% (inactive) | 
O=C(O)c1ccc(O)cc1O | 0.098% (inactive) | 
OCC(CO)n1cnc(-c2ccc(F)cc2)c1-c1ccnc(Oc2ccccc2)n1 | 0.753% (inactive) | 
CC(=O)Oc1cccc(O)c1 | 0.726% [at 42.5 µM] (inactive) | 
CC(C)c1ccc(C#N)cc1 | -2.03% (inactive) | 
N[C@@H](Cc1cc(I)c(O)c(I)c1)C(=O)O | 0.862% [at 42.5 µM] (inactive) | 
CSSc1ccoc1C | 1.57% (inactive) | 
CNc1c2c(nn1C)CCCC2 | 2.04% [at 42.5 µM] (inactive) | 
ClC1=C(Cl)C1(Cl)Cl | 0.338% (inactive) | 
